According to PubChem BioAssay (EPA / NIEHS):
Inconclusive results are not listed. Active and inactive are the calls of the source. How the source made its calls, unless noted: active means hit-call score of the fitted dose curve at least 0.9, where 1 is the maximum; inconclusive means response in the unintended direction; inactive means score below 0.9.

Legend:
[1] = molecular target: Cellular tumor antigen p53 (Homo sapiens) (UniProt P04637); experiment: TOX21_p53_BLA_p2_ratio: Tox21 HCT-116 p53 Agonism Beta-lactamase Assay, Ratio, Phase 2 (AID 2283592)
Sequence of Cellular tumor antigen p53 (Homo sapiens) (P04637 whole entry, looked up): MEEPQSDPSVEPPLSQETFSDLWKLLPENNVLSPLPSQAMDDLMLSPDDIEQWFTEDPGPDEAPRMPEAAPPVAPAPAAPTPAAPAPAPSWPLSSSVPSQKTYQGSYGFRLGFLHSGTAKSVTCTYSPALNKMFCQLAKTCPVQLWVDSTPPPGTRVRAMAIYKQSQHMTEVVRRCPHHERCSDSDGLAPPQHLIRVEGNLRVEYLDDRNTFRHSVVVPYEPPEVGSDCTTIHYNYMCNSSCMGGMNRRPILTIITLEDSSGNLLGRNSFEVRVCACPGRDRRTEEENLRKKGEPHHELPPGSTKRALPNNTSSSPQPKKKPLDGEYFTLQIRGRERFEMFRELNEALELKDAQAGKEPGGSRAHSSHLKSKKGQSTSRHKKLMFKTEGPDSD
How it was run: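 Ratio endpoint: beta-lactamase cleavage of CCF4-AM, blue (460 nm) over green (530 nm). HCT116 reporter line; 16 h treatment, 37C; substrate 2 h RT.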

[2] = TOX21_p53_BLA_p3_viability: Viability Assessment in the Tox21 HCT-116 p53 Agonism Beta-lactamase Assay, Phase 3 (AID 2283593);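 further: cells exposed to compound for 16 h before reading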
How it was run: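 HCT-116 cells (4000/well) rested 5 h at 37C, then got DMSO compounds by pin tool (217-fold dilution) for 16 h at 37C, 5% CO2. After the bla read, CellTiter-Glo was added and luminescence read at 30 min, room temperature.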

[3] = molecular target: Cellular tumor antigen p53 (Homo sapiens) (UniProt P04637); experiment: TOX21_p53_BLA_p3_ratio: Tox21 HCT-116 p53 Agonism Beta-lactamase Assay, Ratio, Phase 3 (AID 2283596)
How it was run: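 Cells were seeded at 4000/well, rested 5 h at 37C, then dosed with DMSO compound solutions (217-fold dilution) for 16 h. CCF4-AM substrate was loaded for 2 h at room temperature, and the 460/530 nm emission ratio was fitted for gain of signal versus DMSO.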

[4] = TOX21_p53_BLA_p4_viability: Viability Assessment in the Tox21 HCT-116 p53 Agonism Beta-lactamase Assay, Phase 4 (AID 2283597);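 further: hits lower the luminescence signal meaning cytotoxicity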
How it was run: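 Cytotoxicity was inferred from loss of CellTiter-Glo luminescence. HCT116 cells had been dosed with compounds after 5 h plating, incubated 16 h at 37C and 5% CO2, and exposed to the CCF4-AM substrate for 2 h.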

[5] = molecular target: Cellular tumor antigen p53 (Homo sapiens) (UniProt P04637); experiment: TOX21_p53_BLA_p5_ratio: Tox21 HCT-116 p53 Agonism Beta-lactamase Assay, Ratio, Phase 5 (AID 2283599)
How it was run: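 HCT-116 cells carrying a p53-inducible beta-lactamase reporter were seeded at 4000 cells/well and dosed after 5 h with compound in DMSO (217-fold dilution). After 16 h at 37C, CCF4-AM substrate was added for 2 h, and the 460/530 nm emission ratio was scored as gain-of-signal versus DMSO.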

[6] = molecular target: Cellular tumor antigen p53 (Homo sapiens) (UniProt P04637); experiment: TOX21_p53_BLA_p4_ratio: Tox21 HCT-116 p53 Agonism Beta-lactamase Assay, Ratio, Phase 4 (AID 2283601)
How it was run: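 HCT116 cells carrying an inducible beta-lactamase reporter were plated at 4000 cells/well, rested 5 h, then exposed to compounds in DMSO (217-fold dilution) for 16 h at 37C. CCF4-AM substrate was loaded 2 h at room temperature; 460/530 nm emission ratio scored gain-of-signal versus DMSO.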

[7] = system: Thyroperoxidase (TPO), gene 54314; experiment: CCTE_Simmons_AUR_rTPO: CCTE's Amplex UltraRed Assay for Thyroperoxidase (TPO) Inhibition, Simmons Lab (AID 2283662)
How it was run: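 Cell-free peroxidase activity assay using rat thyroid gland microsomes with excess H2O2 (300 uM) and 25 uM Amplex UltraRed. Compounds tested from 5 nM to 87.5 uM; fluorescence measured after 30 min at 37C, analysed relative to DMSO baseline.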

[8] = CCTE_Simmons_CellTiterGLO_HEK293T: Viability Assessment in CCTE's Assays for Thyroperoxidase (TPO) Inhibition, Simmons Lab (AID 2283665);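 further: cells exposed to compound for 24 h before readout; actives reduce ATP signal below DMSO vehicle meaning cytotoxicity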
How it was run: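 Cells were seeded overnight, then exposed to an eight-point series up to 87.5 uM final for 24 hours. CellTiter-Glo reagent was added and luminescence read after 20 min, giving ATP-based viability versus DMSO.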

[9] = molecular target: Luciferin 4-monooxygenase (Photinus pyralis) (UniProt P08659); experiment: CCTE_Simmons_QuantiLum_inhib_2: CCTE's Firefly Luciferase Inhibition Assay, Simmons Lab (AID 2283767);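 further: potency for inhibitors that lower luciferase luminescence relative to DMSO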
Sequence of Luciferin 4-monooxygenase (Photinus pyralis) (P08659 whole entry, looked up): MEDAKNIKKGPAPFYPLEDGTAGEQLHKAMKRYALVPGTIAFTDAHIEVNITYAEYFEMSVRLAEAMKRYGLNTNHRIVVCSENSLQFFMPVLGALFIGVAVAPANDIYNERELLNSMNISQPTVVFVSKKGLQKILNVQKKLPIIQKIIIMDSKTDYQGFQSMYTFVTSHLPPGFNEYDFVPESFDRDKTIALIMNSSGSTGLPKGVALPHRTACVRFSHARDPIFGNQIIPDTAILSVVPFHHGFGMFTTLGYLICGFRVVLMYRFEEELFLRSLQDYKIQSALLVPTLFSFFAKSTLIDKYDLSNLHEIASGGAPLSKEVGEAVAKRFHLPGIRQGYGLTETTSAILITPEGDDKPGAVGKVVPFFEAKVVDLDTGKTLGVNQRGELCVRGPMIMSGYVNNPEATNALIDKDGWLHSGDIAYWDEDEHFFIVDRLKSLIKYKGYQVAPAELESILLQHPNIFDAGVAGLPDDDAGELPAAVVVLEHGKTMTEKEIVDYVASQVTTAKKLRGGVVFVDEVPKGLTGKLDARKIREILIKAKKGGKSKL
How it was run: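 First, 5 ng purified luciferase in phosphate buffer with BSA is dispensed per well. Next, test chemicals (5 nM to 87.5 uM final, 0.5% DMSO) are added and incubated 30 min at 37C in darkness. Finally, luciferin reagent is injected and luminescence read kinetically.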

[10] = CCTE_Shafer_MEA_dev_firing_rate_mean: CCTE's Neural Network Formation Assay for Mean Firing Rate, Shafer Lab (AID 2284031; active means hit-call score of the fitted dose curve at least 0.9, where 1 is the maximum; inactive means score below 0.9;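 further: curve fitted for loss of firing so AC50 reflects decreased mean firing rate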)
How it was run: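 Steps: seed rat cortical cells (1.5 x 10^5/well) with laminin on PEI-coated MEA; dose day 0; record DIV 5/7/9/12, full media and compound exchange after DIV 5 and 9 recordings; compute well-mean firing rate AUC.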

[11] = CCTE_Shafer_MEA_dev_per_burst_spike_percent: CCTE's Neural Network Formation Assay for Percent of Spikes in a Burst, Shafer Lab (AID 2284032; active means hit-call score of the fitted dose curve at least 0.9, where 1 is the maximum; inactive means score below 0.9;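 further: fitted as a decrease in burst spike percentage below DMSO baseline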)
How it was run: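 Value is trapezoidal AUC over recordings on days 5, 7, 9 and 12 of the well-mean fraction of spikes falling in single-electrode bursts; rat cortical cultures exposed continuously from plating, treatment renewed DIV 5 and 9, fitted downward against DMSO.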

[12] = CCTE_Shafer_MEA_dev_active_electrodes_number: CCTE's Neural Network Formation Assay for Number of Active Electrodes, Shafer Lab (AID 2284040);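 further: potency for loss of active electrodes versus DMSO so lower counts are hits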
How it was run: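 Counts electrodes per well firing at least 5 spikes/min, recorded on days 5, 7, 9 and 12 in rat cortical cultures dosed continuously from plating (treatment refreshed DIV 5, 9). Value is the area under the curve over recordings, fitted downward relative to DMSO.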

[13] = CCTE_Shafer_MEA_dev_burst_rate: CCTE's Neural Network Formation Assay for Burst Rate, Shafer Lab (AID 2284042; active means hit-call score of the fitted dose curve at least 0.9, where 1 is the maximum; inactive means score below 0.9;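 further: potency for loss of burst rate below DMSO control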)
How it was run: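 Cells plated, treated day 0; recorded DIV 5, 7, 9, 12; fed and re-treated DIV 5, 9. Endpoint: bursts per recording time, active-electrode well mean, trapezoidal AUC, fitted in decreasing direction against DMSO baseline.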

[14] = CCTE_Shafer_MEA_dev_bursting_electrodes_number: CCTE's Neural Network Formation Assay for Number of Bursting Electrodes, Shafer Lab (AID 2284043);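 further: potency is for loss of bursting electrodes relative to DMSO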
How it was run: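 Counted: electrodes with burst rate ≥1 per 2 min in each well. Cells: primary rat cortex, 1.5 x 10^5/well, on 16-electrode MEA wells. Exposure: DIV 0–12, compound renewed DIV 5 and 9. Recording days 5, 7, 9, 12; AUC vs DMSO baseline.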

[15] = CCTE_Shafer_MEA_dev_per_burst_interspike_interval: CCTE's Neural Network Formation Assay for Burst Interspike Interval, Shafer Lab (AID 2284044; active means hit-call score of the fitted dose curve at least 0.9, where 1 is the maximum; inactive means score below 0.9;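 further: potency for a decrease of within-burst interspike interval below DMSO level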)
How it was run: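 Rat cortical primary cultures, 16 electrodes/well; compound from plating, renewed with full media change DIV 5 and 9. Spikes via adaptive detector; per-burst ISI well-mean over active bursting electrodes; AUC of DIV 5/7/9/12 recordings; loss-direction fit vs DMSO.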

[16] = CCTE_Shafer_MEA_dev_burst_duration_mean: CCTE's Neural Network Formation Assay for Mean Burst Duration, Shafer Lab (AID 2284045; active means hit-call score of the fitted dose curve at least 0.9, where 1 is the maximum; inactive means score below 0.9;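 further: curve fitted for loss meaning shorter burst duration than DMSO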)
How it was run: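 Network-formation assay in primary rat cortical neurons; treatment spans twelve days of development. Mean burst duration per well is integrated by trapezoidal AUC and fitted in the loss-of-signal direction against DMSO baseline.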

[17] = CCTE_Shafer_MEA_dev_interburst_interval_mean: CCTE's Neural Network Formation Assay for Mean Interburst Interval, Shafer Lab (AID 2284046; active means hit-call score of the fitted dose curve at least 0.9, where 1 is the maximum; inactive means score below 0.9;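 further: well-mean interburst interval of bursting electrodes as AUC over four recording days; curve fitted for decrease in interburst interval relative to DMSO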)
How it was run: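 Developing rat cortical networks on 48-well MEAs receive compound from the day of plating. Burst intervals from each active electrode are averaged per well, and AUC over the recording days is fitted in the negative direction against DMSO.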

[18] = CCTE_Shafer_MEA_dev_network_spike_number: CCTE's Neural Network Formation Assay for Number of Network Spikes, Shafer Lab (AID 2284048; active means hit-call score of the fitted dose curve at least 0.9, where 1 is the maximum; inactive means score below 0.9;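 further: synchronized bursts across electrodes counted on days 5 7 9 12 and integrated as AUC; fit as a loss of signal meaning fewer network spikes than DMSO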)
How it was run: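 Extracellular recordings from 16-electrode wells track network formation in rat cortical cultures under continuous treatment from plating. The endpoint is network spike number, expressed as AUC across DIV 5–12 relative to DMSO vehicle.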

Measured: AC50

[CH3][Hg][Cl]
active: [1] 44.8 µM | [2] 79.6 µM | [3] 1.77 µM | [5] 2.25 µM | [8] 4.18 µM | [9] 4.22 µM | [10] 0.177 µM | [11] 0.306 µM | [12] 0.36 µM | [13] 0.207 µM | [14] 0.37 µM | [15] 0.322 µM | [16] 0.26 µM | [17] 0.34 µM | [18] 0.0867 µM
inactive: [4] | [6] | [7]
